Reference: PubChem BioAssay (NCATS)
Records with an inconclusive call do not appear. Activity calls are given as the source filed them. Calls follow the shape of the dose curve; as a rule, active = well fitted inhibition curve with a large enough effect; inconclusive = small, poorly fitted or top-dose-only effect; inactive = flat fitted curve, though single readings scatter.

Columns and labels:
Experiment in all cases: qHTS profiling for inhibitors of Plasmodium falciparum proliferation (AID 504749); also: nearly all actives have a fitted effect of over 60% in size
Settings in all cases: P. falciparum in erythrocytes, SYBR Green DNA, 72 h; series mostly up to 28.7 µM
CP260 = tested on: CP260
Procedure, shortened: (§1)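 P. falciparum-infected erythrocytes (0.3% parasitemia, 2.5% hematocrit) incubated with compound 72 h at 37 C, 5% CO2. Parasite DNA detected by SYBR Green after lysis, overnight at room temperature; normalised to 0.29 uM artemisinin and DMSO.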

CP262 = tested on: CP262
Procedure, shortened: as §1

CP265 = tested on: CP265
Procedure, shortened: as §1

CP266 = tested on: CP266
Procedure, shortened: as §1

CP268 = tested on: CP268
Procedure, shortened: as §1

CP269 = tested on: CP269
Procedure, shortened: as §1

CP286 = tested on: CP286
Procedure, shortened: as §1

CP291 = tested on: CP291
Procedure, shortened: as §1

CP297 = tested on: CP297
Procedure, shortened: as §1

CP305 = tested on: CP305
Procedure, shortened: as §1

CP315 = tested on: CP315
Procedure, shortened: as §1

CP325 = tested on: CP325
Procedure, shortened: as §1

CP329 = tested on: CP329
Procedure, shortened: as §1

CP335 = tested on: CP335
Procedure, shortened: as §1

DFO2036 = tested on: DFO2036
Procedure, shortened: as §1

DIV14 = tested on: DIV14
Procedure, shortened: as §1

DIV17 = tested on: DIV17
Procedure, shortened: as §1

DIV30 = tested on: DIV30
Procedure, shortened: as §1

Dd2 = tested on: Dd2
Procedure, shortened: as §1

ECU = tested on: ECU
Procedure, shortened: as §1

FAB9 = tested on: FAB9
Procedure, shortened: as §1

GB4 = tested on: GB4
Procedure, shortened: as §1

HB3 = tested on: HB3
Procedure, shortened: as §1

ICS = tested on: ICS
Procedure, shortened: as §1

JCK = tested on: JCK
Procedure, shortened: as §1

N140 = tested on: N140
Procedure, shortened: as §1

P93_24 = tested on: P93_24
Procedure, shortened: as §1

P94_40 = tested on: P94_40
Procedure, shortened: as §1

PAD = tested on: PAD
Procedure, shortened: as §1

PC15 = tested on: PC15
Procedure, shortened: as §1

PC26 = tested on: PC26
Procedure, shortened: as §1

PC49 = tested on: PC49
Procedure, shortened: as §1

SC27B = tested on: SC27B
Procedure, shortened: as §1

TAB109 = tested on: TAB109
Procedure, shortened: as §1

TAB113 = tested on: TAB113
Procedure, shortened: as §1

TAB165 = tested on: TAB165
Procedure, shortened: as §1

W2 = tested on: W2
Procedure, shortened: as §1

Measured: Potency

O=C(O)[C@H]1C[C@@H](CP(=O)(O)O)CCN1
inactive: all assays above
